Test results taken from PubChem BioAssay (Tox21).
Results filed as inconclusive are left out. Calls of active or inactive are those of the source. Unless noted, calls come from the whole dose curve; as a rule, active = well fitted curve in the direction sought with a large enough effect in the repeat runs; inconclusive = weak or mixed curves; inactive = no such curve, though single readings can be large; an effect the other way counts as inactive or inconclusive.

Assays:
[1] = qHTS RealTime-Glo MT Cell Viability Assay in HepG2 cells - 16 hour (AID 1224885); conditions: RealTime-Glo luminescence; series mostly up to 76.8 µM; note: nearly all actives have a fitted effect of over 50% in size
Summary of the method: (§1)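 HepG2 cells (600/well) were dispensed with RealTime-Glo reagents, incubated 5 h at 37 °C, then treated with compounds in DMSO for up to 40 h. Nonlytic NanoLuc luminescence reflecting viable cells was read at each stated time point.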

[2] = qHTS RealTime-Glo MT Cell Viability Assay in HEK293 cells - 24 hour (AID 1224886); conditions: RealTime-Glo luminescence; series mostly up to 76.8 µM; note: top concentration of the series differs between compounds; nearly all actives have a fitted effect of over 50% in size
Summary of the method: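 HEK293 cells seeded with NanoLuc/prosubstrate reagent, rested 5 h at 37 C, then dosed and kept at 37 C up to 40 h. Nonlytic real-time luminescence from viable cells read at 0, 8, 16, 24, 32 and 40 h.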

[3] = A CellTox Green Cytotoxicity Assay to monitor cytotoxicity in HEK293 cells - 16 hour (AID 1224888); conditions: CellTox Green fluorescence; series mostly up to 76.8 µM; note: nearly all actives have a fitted effect of over 35% in size
Summary of the method: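 Seeding of HEK293 cells together with cytotoxicity dye preceded a 5 h incubation at 37 C/5% CO2. Test compounds in DMSO were then added and fluorescence monitored across 40 h.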

[4] = qHTS RealTime-Glo MT Cell Viability Assay in HepG2 cells - 0 hour (AID 1224889); conditions: RealTime-Glo luminescence; series mostly up to 76.8 µM; note: nearly all actives have a fitted effect of over 50% in size
Summary of the method: as §1

[5] = A CellTox Green Cytotoxicity Assay to monitor cytotoxicity in HepG2 cells - 8 hour (AID 1224890); conditions: CellTox Green fluorescence; series mostly up to 76.8 µM; note: nearly all actives have a fitted effect of over 45% in size
Summary of the method: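 Nonlytic assay: viable cells exclude the dye, so fluorescence scales with cell death. HepG2 at 600 cells/well, compounds added after 5 h, signal read across 40 h.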

[6] = qHTS assay to identify small molecule antagonists of the estrogen receptor alpha (ER-alpha) signaling pathway using the BG1 cell line in the presence of 0.1 nM 17-beta-estradiol - cell viability counter screen (AID 1259241); conditions: VM7Luc4E2 (BG1) viability, CellTiter-Fluor protease, 22 h, 0.1 nM estradiol agonist added; series mostly up to 92.4 µM; note: nearly all actives have a fitted effect of over 40% in size
Summary of the method: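 Cytotoxicity counter-screen: live-cell protease activity measured by fluorescence (30 min reagent step) in the same wells. Cells were VM7Luc4E2 with endogenous ER-alpha and ERE-driven luciferase, treated 22 hr at 37C alongside 0.1 nM 17beta-estradiol final.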

[7] = qHTS assay to identify small molecule antagonists of the androgen receptor (AR) signaling pathway using the MDA cell line in the presence of 0.5 nM R1881 - cell viability counter screen (AID 1259242); conditions: MDA-kb2 viability, CellTiter-Fluor protease fluorescence, 16 h; series mostly up to 92.4 µM; note: nearly all actives have a fitted effect of over 45% in size
Summary of the method: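 R1881 at 0.5 nM final stimulated MDA-kb2 cells during 16 hr compound treatment at 37C. Cytotoxicity read: CellTiter-Fluor fluorescence after 30 min.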

[8] = target: Androgen receptor (Homo sapiens) (UniProt P10275); test: qHTS assay to identify small molecule antagonists of the androgen receptor (AR) signaling pathway using the MDA cell line in the presence of 0.5 nM R1881 (AID 1259243); conditions: MDA-kb2 MMTV-luciferase, R1881 0.5 nM, 16 h; series mostly up to 92.4 µM; note: nearly all actives have a fitted effect of over 50% in size
Summary of the method: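 We exposed MDA-kb2 cells to compounds under 0.5 nM R1881 stimulation for 16 hr at 37C and quantified MMTV-driven luciferase by luminescence.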

[9] = qHTS assay to identify small molecule HDAC inhibitors (AID 1259364); conditions: HCT-116 HDAC-Glo I/II luminescence, 2 h; series mostly up to 92.4 µM;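 note: wild-type HCT-116 cells with endogenous class I/II HDAC activity; top concentration of the series differs between compounds; nearly all actives have a fitted effect of over 45% in size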
Summary of the method: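 Relative class I and II HDAC activity is taken from the luminogenic signal in HCT-116 cells, with compound exposure 2 hr and reagent development 30 min at room temperature.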

[10] = qHTS assay to identify small molecule HDAC inhibitors - cell viability counter screen (AID 1259365); conditions: HCT-116 viability, CellTiter-Glo ATP luminescence, 2 h; series mostly up to 92.4 µM; note: nearly all actives have a fitted effect of over 50% in size
Summary of the method: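 CellTiter-Glo luminescence (30 min, room temperature) reported viability after a 2 h compound exposure at 37 C. Cells: wild-type HCT-116, 1,500 per well, seeded the night before.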

[11] = qHTS assay to identify small molecule agonists of the sonic hedgehog signaling (Shh) pathway - cell viability counter screen (AID 1259366); conditions: NIH/3T3 Gli1-Luc viability, CellTiter-Fluor, 24 h; series mostly up to 92.4 µM; note: nearly all actives have a fitted effect of over 50% in size
Summary of the method: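 Cytotoxicity counter screen: CellTiter-Fluor reagent added after 23 h compound exposure, then 1 h at 37C and fluorescence read. Cells were 3T3 Gli1-Luc, seeded 2,000 per well and dosed 4 h post-plating.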

[12] = qHTS assay to identify small molecule antagonists of the sonic hedgehog signaling (Shh) pathway - cell viability counter screen (AID 1259367); conditions: NIH/3T3 Gli1-Luc viability, CellTiter-Fluor, 24 h; series mostly up to 92.4 µM; note: nearly all actives have a fitted effect of over 55% in size
Summary of the method: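 After a 4 hr settling period, 3T3 Gli1-Luc cells were treated with DMSO-dissolved chemicals and conditioned medium, kept 24 hr at 37C in 5% CO2, and assayed for viability by CellTiter-Fluor fluorescence following 1 hr reagent incubation.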

[13] = qHTS assay to identify small molecule agonists of the sonic hedgehog signaling (Shh) pathway (AID 1259368; calls by dose curve;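 note: NIH/3T3-derived 3T3Gli1-Luc cells carrying a stable Gli1-driven firefly luciferase reporter; nearly all actives have a fitted effect of over 15% in size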); conditions: NIH/3T3 Gli1-Luc reporter, luciferase, 24 h; series mostly up to 92.4 µM
Summary of the method: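 Mouse fibroblast (NIH/3T3) reporter cells with stably integrated Gli1-Luc were treated 24 hr with compound; firefly luciferase luminescence served as the read-out.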

[14] = qHTS assay to identify small molecule antagonists of the sonic hedgehog signaling (Shh) pathway (AID 1259369; calls by dose curve; note: nearly all actives have a fitted effect of over 45% in size); conditions: NIH/3T3 Gli1-Luc reporter, Shh antagonist, luminescence 24 h; series mostly up to 92.4 µM
Summary of the method: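 Conditioned medium drives Shh signalling in 3T3Gli1-Luc cells; compounds in DMSO co-applied, 24hr at 37 C, then luciferase luminescence.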

[15] = target: Estrogen receptor beta (Homo sapiens) (UniProt Q92731); test: qHTS assay to identify small molecule agonists of the estrogen receptor beta (ER-beta) signaling pathway (AID 1259377; active = well fitted activation curve with a large enough effect in the signal ratio in the repeat runs, not every such curve was filed as active; the % refers to the signal ratio); conditions: ER-beta-UAS-bla HEK293T, beta-lactamase FRET ratio, 16 h; series mostly up to 92.4 µM
Summary of the method: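 Ratiometric beta-lactamase FRET read-out came after 2 h substrate loading at room temperature. It followed 16 h compound treatment at 37C of GripTite HEK293T cells carrying a UAS-bla reporter, plated in 2% charcoal-stripped FBS medium.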

[16] = target: Estrogen receptor beta (Homo sapiens) (UniProt Q92731); test: qHTS assay to identify small molecule antagonists of the estrogen receptor beta (ER-beta) signaling pathway (AID 1259378; active = well fitted inhibition curve with a large enough effect in the signal ratio in the repeat runs, not every such curve was filed as active; the % refers to the signal ratio); conditions: ER-beta-UAS-bla HEK293T, beta-lactamase FRET ratio, 16 h; series mostly up to 92.4 µM
Summary of the method: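 ER-beta-UAS-bla HEK293T (GripTite) cells in 2% charcoal-stripped FBS medium were preincubated 6 hr at 37C, dosed with compound, then stimulated with 1 nM E2 (final) for 16 hr; beta-lactamase reporter read by B/G FRET fluorescence after 2 hr substrate loading.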

[17] = qHTS assay to identify small molecule agonists of the androgen receptor (AR) signaling pathway in the presence of an antagonist - cell viability counter screen (AID 1259379); conditions: MDA-kb2 viability, CellTiter-Fluor, 16 h; series mostly up to 92.4 µM;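 note: MDA-kb2 human breast cancer cells carrying an MMTV luciferase reporter; nearly all actives have a fitted effect of over 25% in size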
Summary of the method: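 A CellTiter-Fluor read-out measured viability of MDA-kb2 reporter cells (MMTV promoter with AR and GR response elements). Treatment: nilutamide 3.0uM final with compounds at 15 concentrations, 16 hr, 37C, 0% CO2.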

[18] = qHTS RealTime-Glo MT Cell Viability Assay in HEK293 cells - 8 hour (AID 1224887); conditions: RealTime-Glo luminescence; series mostly up to 76.8 µM
Summary of the method: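 Tox21 screen in HEK293 using RealTime-Glo MT chemistry, with cells and reagent co-dispensed. Luminescence proportional to viable cell number was captured at intervals during 40 h compound exposure at 37 C.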

[19] = target: Estrogen receptor (Homo sapiens) (UniProt P03372); test: qHTS assay to identify small molecule antagonists of the estrogen receptor alpha (ER-alpha) signaling pathway using the BG1 cell line in the presence of 0.1 nM 17-beta-estradiol (AID 1259244); conditions: VM7Luc4E2 (BG1) ERE-luciferase, antagonist mode, 0.1 nM E2, 22 h; series mostly up to 92.4 µM; note: nearly all actives have a fitted effect of over 50% in size
Summary of the method: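 VM7Luc4E2; 4xERE-luciferase; 0.1 nM E2 final; 22 h co-incubation, 37C; ONE-Glo luminescence after 30 min at room temperature.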

Measured: Potency

Androgen receptor (Homo sapiens), sequence (P10275 whole entry, looked up): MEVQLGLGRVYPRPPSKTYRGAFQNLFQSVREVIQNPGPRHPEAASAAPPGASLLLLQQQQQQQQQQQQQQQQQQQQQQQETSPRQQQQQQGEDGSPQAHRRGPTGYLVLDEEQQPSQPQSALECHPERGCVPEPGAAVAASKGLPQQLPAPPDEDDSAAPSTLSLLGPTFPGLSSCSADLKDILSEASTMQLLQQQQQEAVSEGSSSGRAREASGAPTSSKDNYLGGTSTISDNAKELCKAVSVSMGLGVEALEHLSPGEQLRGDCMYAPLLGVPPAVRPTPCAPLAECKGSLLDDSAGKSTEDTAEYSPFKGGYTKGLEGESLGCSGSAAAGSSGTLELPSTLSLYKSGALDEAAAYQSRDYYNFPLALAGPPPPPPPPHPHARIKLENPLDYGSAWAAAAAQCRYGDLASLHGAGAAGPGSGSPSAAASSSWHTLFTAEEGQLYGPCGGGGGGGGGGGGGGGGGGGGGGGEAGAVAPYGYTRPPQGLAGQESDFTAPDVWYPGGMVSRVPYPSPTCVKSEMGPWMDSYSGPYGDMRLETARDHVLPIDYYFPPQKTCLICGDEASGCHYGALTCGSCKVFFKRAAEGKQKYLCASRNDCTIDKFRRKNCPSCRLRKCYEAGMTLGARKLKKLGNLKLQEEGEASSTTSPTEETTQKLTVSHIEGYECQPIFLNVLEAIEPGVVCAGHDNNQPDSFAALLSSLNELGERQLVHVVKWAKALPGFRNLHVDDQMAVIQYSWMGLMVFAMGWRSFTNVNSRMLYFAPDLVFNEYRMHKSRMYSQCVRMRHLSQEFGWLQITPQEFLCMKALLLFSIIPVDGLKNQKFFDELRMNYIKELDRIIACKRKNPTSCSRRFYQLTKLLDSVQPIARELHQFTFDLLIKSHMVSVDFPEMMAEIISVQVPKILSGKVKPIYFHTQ
Estrogen receptor (Homo sapiens), sequence (P03372 whole entry, looked up): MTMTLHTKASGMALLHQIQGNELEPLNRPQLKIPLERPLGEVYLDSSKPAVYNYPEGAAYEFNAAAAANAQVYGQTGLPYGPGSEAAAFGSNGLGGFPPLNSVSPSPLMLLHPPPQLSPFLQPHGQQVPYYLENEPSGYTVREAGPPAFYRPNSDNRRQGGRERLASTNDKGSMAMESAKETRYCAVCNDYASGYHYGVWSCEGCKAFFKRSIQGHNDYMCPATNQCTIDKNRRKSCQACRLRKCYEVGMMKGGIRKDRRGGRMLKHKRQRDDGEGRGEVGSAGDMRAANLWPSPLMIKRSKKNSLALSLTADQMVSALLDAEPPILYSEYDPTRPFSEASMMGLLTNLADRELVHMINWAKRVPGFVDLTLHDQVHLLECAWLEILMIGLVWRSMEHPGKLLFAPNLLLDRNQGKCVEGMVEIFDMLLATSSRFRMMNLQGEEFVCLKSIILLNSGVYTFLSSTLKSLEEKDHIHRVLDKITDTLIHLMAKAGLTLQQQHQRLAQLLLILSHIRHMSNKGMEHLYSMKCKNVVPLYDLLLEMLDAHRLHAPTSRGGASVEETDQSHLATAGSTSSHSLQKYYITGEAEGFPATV
Estrogen receptor beta (Homo sapiens), sequence (Q92731 whole entry, looked up): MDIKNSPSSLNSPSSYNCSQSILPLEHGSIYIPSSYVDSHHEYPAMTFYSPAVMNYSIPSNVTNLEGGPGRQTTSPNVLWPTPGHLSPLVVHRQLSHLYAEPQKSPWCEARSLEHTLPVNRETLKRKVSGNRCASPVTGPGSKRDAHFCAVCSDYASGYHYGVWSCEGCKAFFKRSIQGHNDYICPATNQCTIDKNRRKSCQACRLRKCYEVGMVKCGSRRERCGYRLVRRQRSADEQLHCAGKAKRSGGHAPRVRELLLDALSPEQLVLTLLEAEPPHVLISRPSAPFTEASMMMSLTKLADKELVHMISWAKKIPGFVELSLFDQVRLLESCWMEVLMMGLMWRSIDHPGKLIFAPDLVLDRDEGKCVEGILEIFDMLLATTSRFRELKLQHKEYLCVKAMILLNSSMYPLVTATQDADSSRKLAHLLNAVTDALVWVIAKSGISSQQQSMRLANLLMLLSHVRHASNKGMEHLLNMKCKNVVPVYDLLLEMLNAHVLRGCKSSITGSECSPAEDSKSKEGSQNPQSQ

O=c1[nH]c(=O)[nH]c(=O)[nH]1
inactive: [1] | [2] | [3] | [4] | [5] | [6] | [7] | [8] | [9] | [10] | [11] | [12] | [13] | [14] | [15] | [16] | [17]

ClCCBr
inactive: [1] | [2] | [18] | [3] | [4] | [5] | [7] | [19] | [9] | [10] | [11] | [13] | [14] | [15] | [17]

O=C(O)c1ccccn1
inactive: [1] | [2] | [18] | [3] | [4] | [5] | [7] | [19] | [9] | [10] | [11] | [12] | [13] | [14] | [15] | [16] | [17]

Cc1ccc(N)cc1Cl
inactive: [1] | [2] | [18] | [3] | [4] | [5] | [7] | [19] | [9] | [10] | [11] | [12] | [13] | [14] | [15] | [17]

CCN(CC)c1ccccc1
inactive: [8]
